The whole screen tested about 2,400 compounds, of which about 360 (15%) were called active.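 The calls were made as follows: active = viability falls under 70% at one or more tested concentrations, taken as toxicity; inactive = viability stays over 70% at every dose.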 Only a sample is shown. Entries with a potency or affinity are not part of this list.
Test: viability loss in HeLa cells – cytotoxicity control for MgcRacGAP inhibitor project, dose response (AID 624300)
Conditions: CellTiter-Glo luminescence, 24 h; series mostly up to 100 µM

| SMILES | outcome |
| --- | --- |
| COc1ccc(OCC(O)CN2CCCC2)cc1 (centres undefined) | inactive |
| OCCN1CCN(CC(O)COC(c2ccc(F)cc2)c2ccc(F)cc2)CC1 (centres undefined) | inactive |
| c1ccc(CNC23CC4CC(CC(C4)C2)C3)nc1 | inactive |
| COc1ccc(S(=O)(=O)N2CCC(N3CCN(Cc4ccccc4)CC3)CC2)cc1 | inactive |
| O=C(CSc1cn[nH]n1)Nc1cccc(C(=O)O)c1 | inactive |
| CN(CCOc1ccc(Cl)c(Cl)c1)Cc1ccccc1 | inactive |
| Cc1cc(C)c(OCCCCN(C)Cc2ccccc2)c(C)c1 | inactive |
| Cc1ccc(OCCCCNC(C)(C)C)c([N+](=O)[O-])c1 | inactive |
| Cc1ccc(-n2[nH]c(=O)c3cccnc32)cc1 | inactive |
| Nc1ccc(N2CCN(C(=O)c3cccs3)CC2)cc1 | inactive |
| COc1cc(/C=C/C(=O)OCC(=O)NCCCc2ccccc2)ccc1O | inactive |
| COc1cc(/C=N/Nc2nc3ccccc3s2)ccc1O | inactive |
| CC(=O)Nc1n[nH]c(=S)s1 | inactive |
| O=C(N/N=C/c1sc2ccccc2c1O)c1cccc2ccccc12 | inactive |
| O=C(CNC(=O)c1ccc2c(c1)OCCO2)N/N=C/c1ccc(O)cc1O | inactive |
| CN(C)/C=C1/C=C(c2ccccc2)OC1=O | inactive |
| COc1cc(/C=N/N=C2/NC(=O)C(c3ccccc3)S2)ccc1O (centres undefined) | inactive |

| SMILES | outcome |
| --- | --- |
| O=C(CN1CCCCCC1)NN(Cc1ccccc1)c1ccccc1 | inactive |
| S=C(NCCCN1CCOCC1)Nc1ccc(Nc2ccccc2)cc1 | inactive |
| Cc1ccc(CNc2ncc(-c3ccccc3)n2C)o1 | inactive |
| COc1ccccc1CNc1ncc(-c2ccccc2)n1C | inactive |
| COc1cc(CNc2ncc(-c3ccc(Br)cc3)n2C)cc(OC)c1O | inactive |
| Cn1c(-c2ccccc2)cnc1NCc1ccc(-c2ccccc2)cc1 | inactive |
| COc1ccc(CNc2ncc(-c3ccc(Br)cc3)n2C)cc1OC | inactive |
| Clc1ccccc1CNCc1ccc2c(c1)OCO2 | inactive |
| O=C1c2ccccc2C(=O)N1/N=C/c1ccc(O)c(O)c1 | inactive |
| COc1ccc(C(=O)CCC(=O)Nc2cc(Cl)c(O)c(Cl)c2)cc1 | inactive |
| N#CC1=C(N)NC(=S)C(C(N)=O)C1c1ccc([N+](=O)[O-])cc1 (centres undefined) | inactive |
| Cc1ccc(COC(=O)Cc2coc3cc(O)ccc23)cc1 | inactive |
| CCS(=O)(=O)c1cc([N+](=O)[O-])c(Sc2ccccc2N)s1 | inactive |
| CCOc1cc(/C=N/NC(=O)NN(C)c2ncc(C(F)(F)F)cc2Cl)ccc1O | inactive |
| O=C(Cc1ccc(Cl)cc1)N/N=C/c1ccc(O)c(O)c1 | inactive |
| O=c1c(O)c(-c2ccc(O)c(O)c2)oc2cc(O)ccc12 | inactive |
| COC(=O)c1[nH]c2ccc(Cl)cc2c1NC(=O)Oc1ccccc1 | inactive |
